Screening data: PubChem, several laboratories
In the library only some 4.2% were active in any assay of this set; here they are far more common.
tim23-1 inh: inhibits growth of tim23-1 mutant yeast; S. cerevisiae tim23-1 growth, BacTiter-Glo luminescence, 24 h; inhibition, % at 20 µM; hit rate 1.3% among 330,000; AID 463212;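 active = growth inhibition of the mutant yeast at or above 50%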;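 also: temperature-sensitive mutant grown at 25 °C; plate controls were DMSO-treated mutant yeast for no effect and medium wells lacking yeast for full effect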
V-ATPase pHluor: alters yeast V-ATPase proton transport | S. cerevisiae, pHLuorin cytosolic pH fluorescence | response, % at 10 µM | hit rate 0.37% among 350,000; in the data active = response mostly above about 7.3%, no sharp cut-off; inactive = mostly below about 5.4%; also: actives read high
tim10-1 inh: tim10-1 yeast growth inhibition; S. cerevisiae tim10-1 ts strain growth, BacTiter-Glo, 24 h; inhibition, % at 20 µM; hit rate 2.2% among 330,000; AID 463190;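 active = inhibition of at least 40%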;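 also: mutant grown at 25 °C; 0% = DMSO wells with yeast and 100% = wells holding no yeast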
NALP3 yeast inh: inhibitors of NALP3 inflammasome in yeast; Yeast reconstituted NLRP3/ASC/caspase-1, beta-gal luminescence, 24 h; inhibition, % at 10 µM; hit rate 0.39% among 330,000; AID 2825;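 active = inhibition of 50% or more; inactive = inhibition below 50%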;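 also: plate controls were induced DMSO wells for no effect and uninduced yeast grown without galactose for full effect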
TIM10 inh: growth inhibitors of TIM10 yeast strain; S. cerevisiae TIM10 strain growth, BacTiter-Glo luminescence, 24 h; inhibition, % at 10 µM; hit rate 1.4% among 330,000; AID 463195;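 active = inhibition of 40% or more at the single tested concentration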;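 also: wild-type TIM10 isogenic control strain grown at permissive 25 °C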
NALP1 inh: inhibitors of NALP1 inflammasome in yeast; AID 2071; inhibition, % at 10 µM; hit rate 0.61% among 280,000; S. cerevisiae NALP1/ASC/caspase-1 growth, X-gal OD620, 72 h; in the data active = inhibition mostly above about 24%, no sharp cut-off; inactive = mostly below about 32%
tim10-1 confirm: confirmation of tim10-1 mutant yeast growth inhibitors | shares compounds with tim10-1 inh | S. cerevisiae tim10-1 ts strain growth, BacTiter-Glo, 24 h | inhibition, % at 20 µM | hit rate 56% among 7,400 | AID 463213;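 active = inhibition of yeast growth at or above a set limit in either of two repeat tests at 20 µM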;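 also: tim10-1 mutant grown at permissive 25 °C to find synthetic lethal compounds; 0% = DMSO yeast wells and 100% = medium wells without yeast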
tim10 confirm: TIM10 yeast growth inhibition, confirmed | shares compounds with TIM10 inh | S. cerevisiae tim10 strain growth, BacTiter-Glo luminescence, 24 h | inhibition, % at 10 µM | hit rate 63% among 4,600;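 active = inhibition of yeast growth at or above a set limit in either of two replicates at 10 µM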;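 also: this counterscreen used the strain with wild-type TIM10; 0% = yeast with DMSO and 100% = medium wells lacking yeast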
tim23-1 conf: tim23-1 yeast growth inhibition, confirmed. S. cerevisiae tim23-1 growth, BacTiter-Glo luminescence, 24 h. hit rate 83% among 4,400. inhibition, % at 20 µM. shares compounds with tim23-1 inh;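 active = inhibition above about 39% in either of two replicate wells at 20 µM, limit read from the data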;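 also: temperature-sensitive tim23-1 mutant grown at 25 °C; 0% = DMSO wells with yeast and 100% = medium wells without yeast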
An asterisk follows results filed as active; nt = no result shown.

SMILES | tim23-1 inh | V-ATPase pHluor | tim10-1 inh | NALP3 yeast inh | TIM10 inh | NALP1 inh | tim10-1 confirm | tim23-1 conf | others
O=C1CCC(C(=O)N2CCCCO2)CN1CCc1ccccc1 (configuration not stated) | 11.4 | 10.5 | 11.9 | 13.3 | 5.7 | 17.0 | nt | nt
CCOc1ccc(-n2cc(-c3ccccc3)c3c(=S)nc[nH]c32)cc1 | 64.2* | -2.5 | 70.3* | -13.8 | 45.0* | -2.6 | 32.8* | 33.8 | tim10 confirm=46.9*
CC(C)(C)c1csc(NC(=O)CSC2=NCCS2)n1 | 32.6 | 0.5 | 34.0 | 25.9 | -9.9 | 4.3 | nt | nt
COC(=O)c1ccc2c(c1)C(C)(C)C(/C=C/c1ccccc1O)=[N+]2C | 65.9* | -3.8 | 65.1* | 45.0 | 56.5* | 0.8 | 57.2* | 71.3* | tim10 confirm=53.0*
COc1ccc(-c2nc(-c3ccccc3)c(-c3cc([N+](=O)[O-])ccc3C)[nH]2)cc1O | 52.8* | 0.0 | 43.6* | -2.9 | 16.6 | 3.1 | 36.4* | 58.0*
Cc1cc2n(n1)C(c1c[nH]c3ccccc13)Nc1ccccc1-2 (configuration not stated) | 70.5* | -2.2 | 60.2* | 19.2 | 40.1* | 37.4 | 33.6* | -23.1 | tim10 confirm=33.2*
Fc1ccc(Sc2nc(-c3ccccc3)nnc2C(F)(F)F)cc1 | 59.5* | -1.0 | 60.3* | 15.5 | -0.4 | 30.1 | 35.8* | 55.4*
O=C(NCCc1ccccc1)C(=O)NCC1OCCN1S(=O)(=O)c1ccccc1 (configuration not stated) | 22.4 | 4.3 | -0.2 | 8.4 | 6.8 | nt | nt | nt
COC(=O)c1ccccc1NC1=C/C(=N\S(=O)(=O)c2cccs2)c2ccccc2C1=O | 55.8* | -2.7 | 45.6* | 37.5 | 41.0* | 10.6 | 41.1* | 39.8* | tim10 confirm=26.6
Oc1ccccc1N=Cc1c(O)ccc2ccccc12 | 66.1* | 1.3 | 41.9* | 28.1 | 37.6 | 18.4 | 29.6 | 78.5*
CCSc1nc2ccccc2n1C(=O)/C=C/c1ccc(OC)c(OC)c1 | 50.8* | 2.8 | 57.8* | 23.0 | 39.3 | 33.7 | 44.3* | 54.4*
COc1ccc(CNc2nc(Cl)c(C#N)s2)cc1 | 35.2 | 3.5 | 38.7 | 24.1 | 18.0 | 8.7 | nt | nt
CC(Nc1nc(-c2ccccc2)nc2ccccc12)c1ccccc1 (configuration not stated) | 57.6* | 1.9 | 43.6* | 19.2 | 29.4 | 11.7 | -27.1 | 32.7
Cc1csc(NC(=O)c2cc3c(s2)CCCCC3)n1 | 57.1* | 2.2 | 46.0* | -8.3 | 41.7* | 11.9 | 38.7* | 49.2* | tim10 confirm=36.8*
O=S(=O)(Nc1ccccc1)c1ccc(F)cc1 | 11.3 | 2.6 | 5.9 | 10.6 | 0.9 | 22.8 | nt | nt
O=C(c1ccc2c(c1)C(=O)N(Cc1ccco1)C2O)N1CCOCC1 (configuration not stated) | 7.9 | -2.4 | -2.7 | 0.1 | -2.5 | 20.3 | nt | nt
CN(C)c1ccc(N=Nc2nc3ccccc3n2C)cc1 | 86.5* | 6.2 | 64.6* | 36.5 | 81.9* | nt | 74.2* | 82.2* | tim10 confirm=73.2*
CCN(CCO)C(=O)CC1C(=O)NCCN1Cc1c(F)cccc1Cl (configuration not stated) | 5.6 | 0.1 | 9.0 | -10.3 | 7.4 | 13.1 | nt | nt
CCN(CC)Cc1nc2c(c(=O)[nH]1)C1(CCCCC1)Cc1ccccc1-2 | 50.2* | -2.8 | 41.4* | -22.6 | 50.4* | 21.6 | 41.1* | 40.0* | tim10 confirm=46.9*
COc1ccc(C/C(N)=N/OC(=O)c2cccs2)cc1 | 85.2* | -0.7 | 46.2* | 4.2 | 77.1* | 4.5 | 63.4* | 79.5* | tim10 confirm=73.8*
CCN(CC)CCN(Cc1cc2cc3c(cc2[nH]c1=O)OCO3)C(=S)NCCCN(C)C | -15.6 | 4.4 | -6.9 | 5.1 | -9.8 | 14.3 | nt | nt
CCn1c(COc2ccc(C(C)C)cc2)nnc1SCC(=O)Nc1nccs1 | -0.7 | -5.5 | 21.7 | 0.5 | 3.4 | 5.2 | nt | nt
O=C1c2ccccc2C(=O)C1(O)O | -10.6 | nt | -15.2 | 7.2 | 1.3 | nt | nt | nt
